We go through 14 compounds from PubChem BioAssay.

Each structure is given as a SMILES string. Calls of active or inactive are those of the source. Unless noted, the rule behind the calls is not given here.

The subject of assay [1] is Wnt5a (protein binding on small-molecule microarray). The experiment in a line: small molecules binding Wnt5a protein – biophysical, small-molecule microarray, 635/667 nm fluorescence, primary screen (AID 1142).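 Note: fluorescence read at 667 nm with signal to noise per printed feature.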 The settings on record: 635 nm fluorescence, higher = more signal.
A short description of assay [2]: ATP-based viability of Huh7 replicon cells – cell-based, CellTiter-Glo luminescence, basal, 48 h, cytotoxicity control for HCV replication inhibitor project, primary screen (AID 1143).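 Note: Huh7 hepatoma cells carrying a hepatitis C replication reporter with no stimulus; test concentration not given here.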 The settings on record: higher = more signal, called active from +8 up or from −8 down. (In general: A replicon is a self-replicating genome or part of one, used to study replication in cells.)

Assay [3] in a line: Pseudomonas biofilm growth suppression – PAO1 strain, BacTiter-Glo luminescence, LB-PBS, primary screen (AID 1144). The settings on record: P. aeruginosa PAO1 biofilm, 12 h, higher = more signal.
Assay [4] can be described thus: basal CRE-LacZ reporter activity in PC12 – cell-based, unstimulated, primary screen (AID 1145). The settings on record: no forskolin, luminescence, 4.5 h, higher = more signal, called active from +8 up or from −8 down.
The nature of assay [5]: forskolin-driven CRE-LacZ activity in PC12 – cell-based, CRE-LacZ reporter, forskolin-stimulated, primary screen (AID 1146).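 Note: PC12 cells with 6xCRE LacZ reporter stimulated by forskolin 10 µM; beta-galactosidase reporter signal reflecting CREB driven transcription.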 The settings on record: luminescence, 4.5 h, higher = more signal, called active from +8 up or from −8 down.
The target of assay [6] is Streptavidin (Streptomyces avidinii) (UniProt P22629). Description: compounds binding control protein streptavidin – biophysical, small-molecule microarray, 635/667 nm fluorescence, artefact control for SMM compound annotation, primary screen (AID 1147).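 Note: signal reflects streptavidin binding to arrayed compounds as a control protein.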 The settings on record: higher = more signal.
A short description of assay [7]: probe aInhba binding on compound microarray – biochemical, small-molecule microarray, 635/667 nm fluorescence, primary screen (AID 1148).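 Note: score merges 667nm spot fluorescence with signal-to-noise for antibody binding to printed compounds.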 The settings on record: higher = more signal.
In assay [8] the target is Torsin-1A (Homo sapiens) (UniProt O14656). The experiment in a line: TOR1A wild-type binding on microarray – cell lysate, small-molecule microarray, lysate, 635/667 nm, primary screen (AID 1149). The settings on record: COS7 hTOR1A-WT lysate, 635 nm fluorescence, higher = more signal.
The target is the same in assay [9]. The experiment in a line: torsin A mutant lysate binding on microarrays – cell lysate, small-molecule microarray, COS7 lysate, 635/667 nm fluorescence, primary screen (AID 1150).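 Note: score pools 667 nm emission and signal to noise measuring lysate protein binding.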 The settings on record: COS7 hTOR1A mutant lysate, 635 nm fluorescence, higher = more signal.
Assay [10] concerns Sonic hedgehog protein (Shh). The experiment in a line: Sonic hedgehog microarray binding compounds – biochemical, small-molecule microarray, 635/667 nm fluorescence, primary screen (AID 1151).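 Note: Shh protein binding to compounds spotted on small-molecule microarray slides; score combines spot fluorescence intensity with signal-to-noise across triplicate slides.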 The settings on record: 635 nm fluorescence, higher = more signal.

Sequence of Torsin-1A (Homo sapiens) (O14656 whole entry, looked up): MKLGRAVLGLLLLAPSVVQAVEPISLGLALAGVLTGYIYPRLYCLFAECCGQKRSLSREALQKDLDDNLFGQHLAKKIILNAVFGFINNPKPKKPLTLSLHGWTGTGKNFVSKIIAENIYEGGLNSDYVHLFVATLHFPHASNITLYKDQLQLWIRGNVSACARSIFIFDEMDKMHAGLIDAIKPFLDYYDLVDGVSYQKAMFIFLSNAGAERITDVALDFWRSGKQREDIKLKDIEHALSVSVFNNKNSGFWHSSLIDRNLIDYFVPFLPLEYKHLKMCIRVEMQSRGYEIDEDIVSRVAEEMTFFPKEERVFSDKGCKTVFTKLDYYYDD
Sequence of Streptavidin (Streptomyces avidinii) (P22629 whole entry, looked up): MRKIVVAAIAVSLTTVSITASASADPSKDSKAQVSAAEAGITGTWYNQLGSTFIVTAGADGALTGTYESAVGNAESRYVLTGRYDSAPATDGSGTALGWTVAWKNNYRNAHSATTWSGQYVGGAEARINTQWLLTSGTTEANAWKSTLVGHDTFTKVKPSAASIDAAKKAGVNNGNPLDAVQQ

Regarding `COCCOC(=O)N1C(=O)[C@@]2(c3cc(C#CCC(C(=O)OC)C(=O)OC)ccc31)[C@H](C(=O)N1CCCCCCC1)[C@H]1C(=O)O[C@H](c3ccccc3)[C@H](c3ccccc3)N1[C@@H]2c1ccc(OCCO)cc1`, the composite z-score in [1] was 1.42; in [6] it was 3.01; in assay [7], 1.69; in the assay with Torsin-1A (Homo sapiens) [8], 2.01; with Torsin-1A (Homo sapiens) [9], 1.87; in [10], 2.32. Further, the z-score is -2.31 (inactive) in assay [2], -1.02 (inactive) in assay [3], -1.15 (inactive) in assay [4] and -0.0519 (inactive) in assay [5].
Turning to `COCCOC(=O)N1C(=O)[C@@]2(c3cc(C#CCC(C(=O)OC)C(=O)OC)ccc31)[C@H](c1ccccc1OCCO)N1[C@H](c3ccccc3)[C@H](c3ccccc3)OC(=O)[C@H]1[C@@H]2C(=O)N1CCc2cc(OC)c(OC)cc2C1`, the composite z-score in assay [1] was -0.184; in assay [6], 0.226; in assay [7], -0.0774; with Torsin-1A (Homo sapiens) [8], 0.298; with Torsin-1A (Homo sapiens) [9], 0.619; in assay [10] it was 1.88. Further, the z-score in [2] was -3.42 (inactive); in [3], -1.52 (inactive); in assay [4], -1.42 (inactive); in assay [5] it was -1.16 (inactive).
For the compound `COCCOC(=O)N1C(=O)[C@@]2(c3cc(C#CCCO)ccc31)[C@H](c1ccccc1OCCO)N1[C@H](c3ccccc3)[C@H](c3ccccc3)OC(=O)[C@H]1[C@@H]2C(=O)N1CCN(c2ncccn2)CC1`, the composite z-score was 0.544 in assay [1]; 1.41 in [6]; 0.262 in [7]; 0.0623 with Torsin-1A (Homo sapiens) [8]; 0.835 in the assay with Torsin-1A (Homo sapiens) [9]; 1.37 in [10]. For the same compound, the z-score is -1.01 (inactive) in [2], 0.566 (inactive) in assay [3], -0.329 (inactive) in [4] and 1.99 (inactive) in assay [5].
On to `[N-]=[N+]=NCc1ccccc1[C@@H]1OC(c2ccc(OCCCO)cc2)=N[C@]1(Cc1ccccc1N=[N+]=[N-])C(=O)NCc1ccccc1`, for which the composite z-score was 0.378 in assay [1]; 0.942 in assay [6]; -0.0006 in assay [7]; 0.819 with Torsin-1A (Homo sapiens) [8]; 0.191 in the assay with Torsin-1A (Homo sapiens) [9]; 1.51 in assay [10]. For the same compound, the z-score in assay [2] was -3 (inactive); in assay [3] it was -0.433 (inactive); in [4], -0.193 (inactive); in assay [5], -1.02 (inactive).
As for `COC(=O)[C@]1(Cc2ccccc2N=[N+]=[N-])N=C(c2ccc(OCCCO)cc2)O[C@@H]1c1ccccc1N=[N+]=[N-]`, the composite z-score was -0.104 in [1]; 0.105 in assay [6]; -0.0762 in assay [7]; -1.45 in the assay with Torsin-1A (Homo sapiens) [8]; 0.283 with Torsin-1A (Homo sapiens) [9]; 0.765 in [10]. Also, the z-score is -5.35 (inactive) in assay [2], 0.337 (inactive) in [3], 2.85 (inactive) in assay [4] and -1.04 (inactive) in assay [5].
As for `C[N+](C)(C)CCCCCCNC(=O)[C@H]1C[C@H]2C(=O)N3CCC[C@H]3C(=O)N2[C@H]1c1ccc(O)cc1`, the composite z-score was -0.214 in [1]; -0.715 in [6]; 0.0184 in assay [7]; 0.0048 with Torsin-1A (Homo sapiens) [8]; 0.599 with Torsin-1A (Homo sapiens) [9]; 1.92 in assay [10]. The z-score in assay [2] was -2.61 (inactive); in [3] it was -0.911 (inactive); in [4] it was -0.813 (inactive); in [5], -0.935 (inactive).
`Cc1ccc(S[C@]2(C(=O)NCC(C)C)CC(=O)N(Cc3ccccc3)[C@@H]2c2ccc(CO)cc2I)cc1`: the composite z-score was 0.185 in assay [1]; 0.176 in [6]; 0.0422 in assay [7]; 0.298 with Torsin-1A (Homo sapiens) [8]; 0.835 with Torsin-1A (Homo sapiens) [9]; 2.21 in [10]. Moreover, the z-score in assay [2] is -2.48 (inactive); in assay [3], 0.229 (inactive); in assay [4], 0.856 (inactive); in [5] it was 1.27 (inactive).
Consider `Cc1ccc(S[C@]2(C(=O)NCCN3CCOCC3)CC(=O)N(Cc3cc(C(F)(F)F)cc(C(F)(F)F)c3)[C@@H]2c2ccc(CO)cc2I)cc1`, for which the composite z-score in assay [1] was -0.314; in assay [6] it was -0.71; in [7], -0.183; with Torsin-1A (Homo sapiens) [8] it was -2; in the assay with Torsin-1A (Homo sapiens) [9], 0.561; in assay [10], -0.4. In addition, the z-score in [2] was -2.42 (inactive); in assay [3] it was -0.956 (inactive); in assay [4], 0.389 (inactive); in assay [5], -0.0376 (inactive).
`COC(=O)[C@@]1(Cc2ccc(OC)cc2)[C@H]2c3cc(C(=O)N4CCCC4)n(Cc4cc(F)cc5c4OCOC5)c3C[C@H]2CN1C(=O)c1ccccc1`: the composite z-score in [1] is 0.605; in assay [6], 0.699; in assay [7], 0.423; with Torsin-1A (Homo sapiens) [8] it was 0.442; with Torsin-1A (Homo sapiens) [9] it was 0.996; in assay [10] it was -0.673. Also, the z-score in assay [2] was -2.5 (inactive); in assay [3] it was 0.437 (inactive); in assay [4] it was 2.68 (inactive); in [5] it was 66.7 (active).
In the case of `C=C[C@@H](COC(C)=O)N(Cc1ccc([N+](=O)[O-])cc1)S(=O)(=O)c1ccc(Br)cc1`, the composite z-score in assay [1] came to 0.191; in [6] it was 0.861; in [7], 0.0869; in the assay with Torsin-1A (Homo sapiens) [8], 0.474; in the assay with Torsin-1A (Homo sapiens) [9], 0.0176; in assay [10], 0.956. The z-score in [2] was -1.97 (inactive); in assay [3] it was -0.91 (inactive); in assay [4], 0.661 (inactive); in [5], 0.127 (inactive).
Turning to `O=C(OCCF)C1=CCC(c2cccc(Cl)c2)O1` (stereo not given), the composite z-score was 0.236 in [1]; 0.112 in assay [6]; -0.0468 in assay [7]; 1.09 with Torsin-1A (Homo sapiens) [8]; 2.19 with Torsin-1A (Homo sapiens) [9]; 0.299 in [10]. The z-score in assay [2] was -2.33 (inactive); in assay [3], -0.0826 (inactive); in [4], -0.0137 (inactive); in [5], 0.351 (inactive).
`CCCNC(=O)[C@@]1(c2ccc([N+](=O)[O-])cc2)CC(=O)N(CC23CC4CC(CC(C4)C2)C3)[C@@H]1c1ccc(CO)cc1`: the composite z-score was 0.4 in assay [1]; -0.204 in assay [6]; -0.272 in assay [7]; 0.0865 with Torsin-1A (Homo sapiens) [8]; 0.319 with Torsin-1A (Homo sapiens) [9]; 0.34 in assay [10]. Besides, the z-score in assay [2] is -5.17 (inactive); in assay [3], -0.293 (inactive); in [4], 0.531 (inactive); in [5], -0.312 (inactive).
On to `[N-]=[N+]=NCc1ccccc1C[C@]1(C(=O)NCC(O)CO)N=C(c2ccc(OCCCO)cc2)O[C@H]1c1ccccc1N=[N+]=[N-]` (stereo not given in full), for which the composite z-score is 0.376 in assay [1]; 0.22 in assay [6]; 0.403 in [7]; 0.26 with Torsin-1A (Homo sapiens) [8]; 0.67 with Torsin-1A (Homo sapiens) [9]; -1.48 in assay [10]. Moreover, the z-score in assay [2] is -2.54 (inactive); in [3], -0.000841 (inactive); in assay [4] it was 0.241 (inactive); in assay [5], -1.78 (inactive).
As for `O=C1OCCC=C[C@H]2OC34C=CCN(Cc5ccccc5)C(=O)[C@H]3N(CCCO)C(=O)[C@@H]4C12` (stereo not given in full), the composite z-score was -0.419 in assay [1]; -0.399 in [6]; -0.128 in [7]; -0.8 with Torsin-1A (Homo sapiens) [8]; -0.586 with Torsin-1A (Homo sapiens) [9]; -0.174 in assay [10]. In addition, the z-score in [2] was -3.89 (inactive); in assay [3] it was -2.36 (inactive); in [4], -1.31 (inactive); in assay [5], -1.18 (inactive).
